Results taken from paper PMC7862700, “An all-to-all approach to the identification of sequence-specific readers for epigenetic DNA modifications on cytosine”.

Legend:
Assay in all cases: DAPPL (digital affinity profiling via proximity ligation, sequencing); 10 mM Tris-HCl pH 7.5, 50 mM NaCl, 1 mM DTT, 4% glycerol, room temperature, 30 min; GST-TFs on glutathione beads, 16-mer random dsDNA library, 0.1% formaldehyde crosslink after washing; high values mean tight binding
FEV = target: T1, FEV (Homo sapiens, UniProt Q99581 1-238); details: protein: recombinant; tags: N-terminal GST; dsDNA, one strand shown
T1 sequence: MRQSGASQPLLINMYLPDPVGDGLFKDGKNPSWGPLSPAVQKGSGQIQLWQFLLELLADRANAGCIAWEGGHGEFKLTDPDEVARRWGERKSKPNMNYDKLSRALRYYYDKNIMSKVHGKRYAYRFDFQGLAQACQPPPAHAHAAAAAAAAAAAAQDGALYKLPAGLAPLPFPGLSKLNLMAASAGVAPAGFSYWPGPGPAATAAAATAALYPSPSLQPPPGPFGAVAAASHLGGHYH
Method in brief: (§1)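 Beads coated with glutathione captured GST-fused human transcription factors that had been expressed in yeast, and the factors were then given DNA barcodes and pooled with a tag-only sample. The pools were incubated with 200 nmole of a random double-stranded 16-mer DNA library in Tris/NaCl/DTT/glycerol buffer for 30 min at room temperature, washed, crosslinked with 0.1% formaldehyde and proximity-ligated with BsaI/T4 ligase at 37 °C for 1 h. PCR amplification and Illumina NextSeq500 sequencing came last. Binding signal is each hexamer's read frequency for a factor divided by its frequency for the tag-only sample.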

ETV5 = ETV5 (Homo sapiens, UniProt P41161 1-510); details: protein: recombinant; tags: N-terminal GST; dsDNA, one strand shown
Method in brief: as §1

HSF1 = HSF1 (Homo sapiens, UniProt Q00613 1-529); details: protein: recombinant; tags: N-terminal GST; chain copies: 3; dsDNA, one strand shown
Method in brief: as §1

SPIC = target: T2, SPIC (Homo sapiens, UniProt Q8N5J4 1-248); details: protein: recombinant; tags: N-terminal GST; dsDNA, one strand shown
T2 sequence: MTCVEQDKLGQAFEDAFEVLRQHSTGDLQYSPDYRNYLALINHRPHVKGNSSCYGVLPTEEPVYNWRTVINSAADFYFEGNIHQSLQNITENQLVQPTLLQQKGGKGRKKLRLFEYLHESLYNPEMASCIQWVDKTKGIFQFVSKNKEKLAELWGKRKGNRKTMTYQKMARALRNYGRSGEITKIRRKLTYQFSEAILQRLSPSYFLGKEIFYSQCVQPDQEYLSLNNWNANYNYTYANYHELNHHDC
Method in brief: as §1

ELF4 = ELF4 (Homo sapiens, UniProt Q99607 1-663); details: protein: recombinant; tags: N-terminal GST; dsDNA, one strand shown
Method in brief: as §1

ELK4 = target: T3, ELK4 (Homo sapiens, UniProt P28324-2 1-405); details: protein: recombinant; tags: N-terminal GST; dsDNA, one strand shown
T3 sequence: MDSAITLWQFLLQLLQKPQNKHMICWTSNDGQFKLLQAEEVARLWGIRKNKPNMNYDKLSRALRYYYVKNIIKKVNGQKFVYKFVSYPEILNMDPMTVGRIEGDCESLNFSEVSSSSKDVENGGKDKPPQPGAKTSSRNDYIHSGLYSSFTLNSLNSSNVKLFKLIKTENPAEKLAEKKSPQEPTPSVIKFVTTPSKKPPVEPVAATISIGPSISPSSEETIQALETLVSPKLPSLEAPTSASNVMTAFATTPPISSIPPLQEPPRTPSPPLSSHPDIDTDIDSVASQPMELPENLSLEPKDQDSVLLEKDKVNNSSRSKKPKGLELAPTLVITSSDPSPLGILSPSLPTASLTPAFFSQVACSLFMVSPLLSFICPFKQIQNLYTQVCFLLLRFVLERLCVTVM
Method in brief: as §1

ETV2 = target: T4, ETV2 (Homo sapiens, UniProt O00321 1-342); details: protein: recombinant; tags: N-terminal GST; dsDNA, one strand shown
T4 sequence: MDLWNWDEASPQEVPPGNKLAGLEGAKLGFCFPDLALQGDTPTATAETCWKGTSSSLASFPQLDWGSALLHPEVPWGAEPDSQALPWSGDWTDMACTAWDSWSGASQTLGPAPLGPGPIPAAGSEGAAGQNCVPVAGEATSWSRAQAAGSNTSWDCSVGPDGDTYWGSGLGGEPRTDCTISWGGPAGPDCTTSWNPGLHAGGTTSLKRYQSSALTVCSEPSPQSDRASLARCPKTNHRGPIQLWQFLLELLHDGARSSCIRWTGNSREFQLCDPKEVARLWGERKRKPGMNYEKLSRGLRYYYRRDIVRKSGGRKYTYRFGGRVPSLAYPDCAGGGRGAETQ
Method in brief: as §1

ELF3 = target: T5, ELF3 (Homo sapiens, UniProt P78545 1-371); details: protein: recombinant; tags: N-terminal GST; dsDNA, one strand shown
T5 sequence: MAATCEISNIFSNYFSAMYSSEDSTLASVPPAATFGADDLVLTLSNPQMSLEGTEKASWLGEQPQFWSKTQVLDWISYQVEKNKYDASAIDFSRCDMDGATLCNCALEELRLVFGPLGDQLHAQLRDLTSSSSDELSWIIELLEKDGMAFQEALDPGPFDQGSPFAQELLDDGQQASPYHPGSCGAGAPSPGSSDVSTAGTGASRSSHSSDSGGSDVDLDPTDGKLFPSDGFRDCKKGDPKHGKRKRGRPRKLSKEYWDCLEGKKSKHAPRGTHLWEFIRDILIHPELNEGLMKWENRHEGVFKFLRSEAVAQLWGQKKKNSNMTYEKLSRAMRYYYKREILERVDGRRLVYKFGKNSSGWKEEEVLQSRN
Method in brief: as §1

CRX = CRX (Homo sapiens, UniProt O43186 1-299); details: protein: recombinant; tags: N-terminal GST; dsDNA, one strand shown
Method in brief: as §1

ETV1 = ETV1 (Homo sapiens, UniProt P50549 1-477); details: protein: recombinant; tags: N-terminal GST; dsDNA, one strand shown
Method in brief: as §1

ERF = target: T6, ERF (Homo sapiens, UniProt P50548 1-548); details: protein: recombinant; tags: N-terminal GST; dsDNA, one strand shown
T6 sequence: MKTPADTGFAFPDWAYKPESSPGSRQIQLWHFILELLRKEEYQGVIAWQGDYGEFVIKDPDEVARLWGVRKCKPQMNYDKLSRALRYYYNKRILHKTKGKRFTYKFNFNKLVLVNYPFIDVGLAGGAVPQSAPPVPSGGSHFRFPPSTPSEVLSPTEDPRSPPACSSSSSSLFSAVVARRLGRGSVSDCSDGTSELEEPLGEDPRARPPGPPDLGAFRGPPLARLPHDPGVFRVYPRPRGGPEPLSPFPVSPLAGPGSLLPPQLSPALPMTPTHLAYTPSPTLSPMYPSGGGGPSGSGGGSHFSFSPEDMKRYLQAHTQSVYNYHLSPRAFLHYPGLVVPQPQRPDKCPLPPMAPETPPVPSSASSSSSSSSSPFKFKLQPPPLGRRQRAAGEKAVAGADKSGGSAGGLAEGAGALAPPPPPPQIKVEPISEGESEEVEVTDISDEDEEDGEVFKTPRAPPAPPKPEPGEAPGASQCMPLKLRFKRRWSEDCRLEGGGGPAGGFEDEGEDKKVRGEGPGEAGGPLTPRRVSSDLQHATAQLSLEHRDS
Method in brief: as §1

ETV3L = target: T7, ETV3L (Homo sapiens, UniProt Q6ZN32 1-361); details: protein: recombinant; tags: N-terminal GST; dsDNA, one strand shown
T7 sequence: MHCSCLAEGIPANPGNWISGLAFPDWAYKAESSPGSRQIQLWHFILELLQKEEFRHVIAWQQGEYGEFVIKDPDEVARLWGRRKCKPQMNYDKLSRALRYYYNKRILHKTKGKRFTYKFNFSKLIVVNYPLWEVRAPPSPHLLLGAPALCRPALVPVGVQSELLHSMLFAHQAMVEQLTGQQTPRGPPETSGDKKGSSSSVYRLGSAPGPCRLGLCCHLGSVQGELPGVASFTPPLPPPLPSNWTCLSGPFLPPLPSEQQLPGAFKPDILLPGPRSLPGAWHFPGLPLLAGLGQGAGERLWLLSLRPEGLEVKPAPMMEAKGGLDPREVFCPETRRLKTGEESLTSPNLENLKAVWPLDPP
Method in brief: as §1

ETS2 = target: T8, ETS2 (Homo sapiens, UniProt P15036 1-469); details: protein: recombinant; tags: N-terminal GST; dsDNA, one strand shown
T8 sequence: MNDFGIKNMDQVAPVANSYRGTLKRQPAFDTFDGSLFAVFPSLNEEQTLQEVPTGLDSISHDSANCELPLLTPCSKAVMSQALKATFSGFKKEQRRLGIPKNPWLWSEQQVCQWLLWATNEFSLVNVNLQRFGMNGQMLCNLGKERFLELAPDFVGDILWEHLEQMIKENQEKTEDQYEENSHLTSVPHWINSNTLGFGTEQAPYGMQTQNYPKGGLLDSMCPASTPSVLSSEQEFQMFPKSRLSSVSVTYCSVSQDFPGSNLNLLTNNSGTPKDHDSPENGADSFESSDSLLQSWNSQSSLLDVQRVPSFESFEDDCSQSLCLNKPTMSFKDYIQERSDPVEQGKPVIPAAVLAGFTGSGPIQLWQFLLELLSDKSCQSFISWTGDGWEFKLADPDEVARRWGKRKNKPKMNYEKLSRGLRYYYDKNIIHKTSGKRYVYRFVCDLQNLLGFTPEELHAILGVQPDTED
Method in brief: as §1

SPDEF = target: T9, SPDEF (Homo sapiens, UniProt O95238 1-335); details: protein: recombinant; tags: N-terminal GST; dsDNA, one strand shown
T9 sequence: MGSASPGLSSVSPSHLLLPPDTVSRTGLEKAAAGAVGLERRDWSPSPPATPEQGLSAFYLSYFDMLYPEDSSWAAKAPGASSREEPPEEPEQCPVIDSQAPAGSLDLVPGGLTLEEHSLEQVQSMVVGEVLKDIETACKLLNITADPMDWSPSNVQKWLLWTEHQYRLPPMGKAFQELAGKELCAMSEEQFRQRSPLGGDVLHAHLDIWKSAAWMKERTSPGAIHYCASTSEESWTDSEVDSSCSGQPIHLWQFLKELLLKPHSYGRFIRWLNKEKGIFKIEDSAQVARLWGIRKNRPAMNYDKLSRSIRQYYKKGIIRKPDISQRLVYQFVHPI
Method in brief: as §1

ETV7 = target: T10, ETV7 (Homo sapiens, UniProt Q9Y603 1-341); details: protein: recombinant; tags: N-terminal GST; dsDNA, one strand shown
T10 sequence: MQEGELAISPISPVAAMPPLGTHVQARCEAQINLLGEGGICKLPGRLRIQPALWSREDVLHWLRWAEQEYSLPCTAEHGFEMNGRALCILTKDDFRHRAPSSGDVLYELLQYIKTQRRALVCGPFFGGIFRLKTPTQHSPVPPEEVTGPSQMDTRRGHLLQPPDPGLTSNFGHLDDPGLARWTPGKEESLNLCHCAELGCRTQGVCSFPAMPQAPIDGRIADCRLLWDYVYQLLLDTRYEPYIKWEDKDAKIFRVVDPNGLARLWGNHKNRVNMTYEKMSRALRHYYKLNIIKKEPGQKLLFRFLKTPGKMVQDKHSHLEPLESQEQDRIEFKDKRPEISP
Method in brief: as §1

ELF5 = target: T11, ELF5 (Homo sapiens, UniProt Q9UKW6-2 1-255); details: protein: recombinant; tags: N-terminal GST; dsDNA, one strand shown
T11 sequence: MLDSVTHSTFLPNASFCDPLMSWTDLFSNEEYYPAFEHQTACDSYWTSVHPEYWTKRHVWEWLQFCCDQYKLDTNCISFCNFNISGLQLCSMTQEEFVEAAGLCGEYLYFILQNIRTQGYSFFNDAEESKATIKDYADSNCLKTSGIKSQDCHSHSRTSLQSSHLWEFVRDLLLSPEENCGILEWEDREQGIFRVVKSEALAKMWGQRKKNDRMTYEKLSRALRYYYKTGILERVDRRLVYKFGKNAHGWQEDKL
Method in brief: as §1

ETV3 = target: T12, ETV3 (Homo sapiens, UniProt P41162-2 1-143); details: protein: recombinant; tags: N-terminal GST; dsDNA, one strand shown
T12 sequence: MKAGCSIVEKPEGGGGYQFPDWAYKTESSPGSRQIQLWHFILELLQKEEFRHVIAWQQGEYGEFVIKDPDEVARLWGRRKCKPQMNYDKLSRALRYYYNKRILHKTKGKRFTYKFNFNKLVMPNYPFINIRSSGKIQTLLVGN
Method in brief: as §1

ETV6 = ETV6 (Homo sapiens, UniProt P41212 1-452); details: protein: recombinant; tags: N-terminal GST; dsDNA, one strand shown
Method in brief: as §1

Chain of ETV6 (P41212 whole entry): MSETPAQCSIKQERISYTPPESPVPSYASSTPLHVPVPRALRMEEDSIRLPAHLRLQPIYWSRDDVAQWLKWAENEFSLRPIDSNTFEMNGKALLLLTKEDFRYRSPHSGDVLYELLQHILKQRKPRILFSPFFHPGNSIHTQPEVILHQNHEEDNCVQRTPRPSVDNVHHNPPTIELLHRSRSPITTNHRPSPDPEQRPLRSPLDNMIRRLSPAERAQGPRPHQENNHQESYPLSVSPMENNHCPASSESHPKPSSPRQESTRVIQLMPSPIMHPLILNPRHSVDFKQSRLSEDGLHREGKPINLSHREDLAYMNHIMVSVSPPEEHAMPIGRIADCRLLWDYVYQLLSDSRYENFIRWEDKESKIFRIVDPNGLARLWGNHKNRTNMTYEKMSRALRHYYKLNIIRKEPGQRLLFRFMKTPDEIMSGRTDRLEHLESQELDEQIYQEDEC
Chain of ETV1 (P50549 whole entry): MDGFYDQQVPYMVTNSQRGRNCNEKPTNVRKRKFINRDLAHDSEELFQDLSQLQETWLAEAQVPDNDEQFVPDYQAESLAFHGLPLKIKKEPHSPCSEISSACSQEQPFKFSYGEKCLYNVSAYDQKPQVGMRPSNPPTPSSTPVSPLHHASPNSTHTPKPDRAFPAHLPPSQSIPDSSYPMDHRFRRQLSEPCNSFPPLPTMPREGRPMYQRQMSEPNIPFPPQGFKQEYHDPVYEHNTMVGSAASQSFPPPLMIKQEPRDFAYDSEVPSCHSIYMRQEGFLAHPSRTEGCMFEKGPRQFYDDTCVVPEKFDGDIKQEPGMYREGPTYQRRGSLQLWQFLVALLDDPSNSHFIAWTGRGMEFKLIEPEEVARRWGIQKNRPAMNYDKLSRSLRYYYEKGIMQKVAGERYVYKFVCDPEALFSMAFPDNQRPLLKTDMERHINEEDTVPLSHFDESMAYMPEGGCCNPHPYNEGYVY
Chain of ELF4 (Q99607 whole entry): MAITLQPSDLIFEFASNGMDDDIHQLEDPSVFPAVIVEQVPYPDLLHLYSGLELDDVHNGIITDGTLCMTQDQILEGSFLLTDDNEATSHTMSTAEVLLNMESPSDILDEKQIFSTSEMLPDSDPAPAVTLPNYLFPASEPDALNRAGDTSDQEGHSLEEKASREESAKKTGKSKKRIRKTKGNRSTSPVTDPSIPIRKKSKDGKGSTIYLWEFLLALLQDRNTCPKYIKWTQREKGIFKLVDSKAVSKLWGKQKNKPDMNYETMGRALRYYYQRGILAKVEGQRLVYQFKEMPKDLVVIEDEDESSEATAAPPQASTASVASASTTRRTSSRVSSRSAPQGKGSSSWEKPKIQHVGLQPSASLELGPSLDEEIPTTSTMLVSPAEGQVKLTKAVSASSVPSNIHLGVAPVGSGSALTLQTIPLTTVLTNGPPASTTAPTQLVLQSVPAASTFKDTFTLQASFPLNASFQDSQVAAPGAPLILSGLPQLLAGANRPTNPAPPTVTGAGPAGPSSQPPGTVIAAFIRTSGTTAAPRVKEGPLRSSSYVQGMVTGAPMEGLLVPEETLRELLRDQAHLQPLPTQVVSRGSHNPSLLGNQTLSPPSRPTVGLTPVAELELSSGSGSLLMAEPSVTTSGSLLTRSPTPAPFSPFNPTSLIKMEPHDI
Chain of ETV5 (P41161 whole entry): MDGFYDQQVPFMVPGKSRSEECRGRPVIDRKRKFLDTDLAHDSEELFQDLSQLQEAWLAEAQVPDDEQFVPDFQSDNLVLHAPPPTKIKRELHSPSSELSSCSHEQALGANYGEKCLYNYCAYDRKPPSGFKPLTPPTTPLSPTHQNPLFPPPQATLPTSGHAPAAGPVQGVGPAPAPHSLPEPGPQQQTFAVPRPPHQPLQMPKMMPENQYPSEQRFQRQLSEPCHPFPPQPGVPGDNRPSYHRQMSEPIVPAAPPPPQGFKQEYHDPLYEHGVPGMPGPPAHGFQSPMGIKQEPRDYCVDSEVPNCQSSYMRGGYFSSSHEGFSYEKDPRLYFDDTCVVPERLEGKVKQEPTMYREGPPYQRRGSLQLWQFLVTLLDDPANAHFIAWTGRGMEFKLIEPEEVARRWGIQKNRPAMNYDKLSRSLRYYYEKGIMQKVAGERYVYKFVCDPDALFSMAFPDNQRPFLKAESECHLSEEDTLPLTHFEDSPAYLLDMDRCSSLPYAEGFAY
Chain of HSF1 (Q00613 whole entry): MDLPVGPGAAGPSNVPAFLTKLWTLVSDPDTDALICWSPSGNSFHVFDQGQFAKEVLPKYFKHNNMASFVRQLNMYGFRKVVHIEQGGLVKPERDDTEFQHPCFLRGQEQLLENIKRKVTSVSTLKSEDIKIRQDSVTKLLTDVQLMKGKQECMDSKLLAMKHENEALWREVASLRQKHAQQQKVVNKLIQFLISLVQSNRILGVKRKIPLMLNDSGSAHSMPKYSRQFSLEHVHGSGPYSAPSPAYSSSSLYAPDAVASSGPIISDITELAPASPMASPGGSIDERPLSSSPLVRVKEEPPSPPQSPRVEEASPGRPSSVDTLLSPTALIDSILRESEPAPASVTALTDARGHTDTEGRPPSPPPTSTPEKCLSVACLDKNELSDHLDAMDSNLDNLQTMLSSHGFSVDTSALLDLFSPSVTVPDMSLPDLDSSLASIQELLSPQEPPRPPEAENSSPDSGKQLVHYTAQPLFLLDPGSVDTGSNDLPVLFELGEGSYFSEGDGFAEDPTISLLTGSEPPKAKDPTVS
Chain of CRX (O43186 whole entry): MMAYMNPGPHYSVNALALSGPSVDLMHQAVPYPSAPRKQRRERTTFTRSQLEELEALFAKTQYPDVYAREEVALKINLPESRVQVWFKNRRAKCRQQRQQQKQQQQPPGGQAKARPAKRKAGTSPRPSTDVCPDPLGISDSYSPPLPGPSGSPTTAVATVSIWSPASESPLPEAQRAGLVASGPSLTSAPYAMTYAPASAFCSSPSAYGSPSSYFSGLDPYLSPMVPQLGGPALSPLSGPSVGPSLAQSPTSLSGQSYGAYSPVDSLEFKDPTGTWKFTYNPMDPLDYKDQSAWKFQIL

TACGAA
binding signal (FEV): 1.29 fold enrichment (6-mer frequency, TF over GST control)
binding signal (ETV5): 1.21 fold enrichment (6-mer frequency, TF over GST control)
binding signal (HSF1): 1.38 fold enrichment (6-mer frequency, TF over GST control)
binding signal (SPIC): 1.11 fold enrichment (6-mer frequency, TF over GST control)
binding signal (ELF4): 1.31 fold enrichment (6-mer frequency, TF over GST control)
binding signal (ELK4): 1.23 fold enrichment (6-mer frequency, TF over GST control)
binding signal (ETV2): 1.16 fold enrichment (6-mer frequency, TF over GST control)
binding signal (ELF3): 1.25 fold enrichment (6-mer frequency, TF over GST control)
binding signal (CRX): 1.32 fold enrichment (6-mer frequency, TF over GST control)
binding signal (ETV1): 1.24 fold enrichment (6-mer frequency, TF over GST control)
binding signal (ERF): 1.28 fold enrichment (6-mer frequency, TF over GST control)
binding signal (ETV3L): 1.27 fold enrichment (6-mer frequency, TF over GST control)
binding signal (ETS2): 1.18 fold enrichment (6-mer frequency, TF over GST control)
binding signal (SPDEF): 1.18 fold enrichment (6-mer frequency, TF over GST control)
binding signal (ETV7): 1.31 fold enrichment (6-mer frequency, TF over GST control)
binding signal (ELF5): 1.2 fold enrichment (6-mer frequency, TF over GST control)
binding signal (ETV3): 1.19 fold enrichment (6-mer frequency, TF over GST control)
binding signal (ETV6): 1.18 fold enrichment (6-mer frequency, TF over GST control)
